Results as given in PubChem BioAssay.
Activity calls are given as the source filed them.

Assays:
Albumin (Bos taurus) = Albumin (Bos taurus) (UniProt P02769); test: compounds binding labelled BSA control protein – biochemical, small-molecule microarray, Alexa647 label, 635/667 nm fluorescence, artefact control for SMM control protein annotation, profiling panel (AID 1118); settings: BSA-A647 binding, fluorescence 635 nm, higher = more signal;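 note: score merges 667 nm emission intensity and signal-to-noise per printed compound spot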
Chain of Albumin (Bos taurus) (P02769 whole entry, looked up): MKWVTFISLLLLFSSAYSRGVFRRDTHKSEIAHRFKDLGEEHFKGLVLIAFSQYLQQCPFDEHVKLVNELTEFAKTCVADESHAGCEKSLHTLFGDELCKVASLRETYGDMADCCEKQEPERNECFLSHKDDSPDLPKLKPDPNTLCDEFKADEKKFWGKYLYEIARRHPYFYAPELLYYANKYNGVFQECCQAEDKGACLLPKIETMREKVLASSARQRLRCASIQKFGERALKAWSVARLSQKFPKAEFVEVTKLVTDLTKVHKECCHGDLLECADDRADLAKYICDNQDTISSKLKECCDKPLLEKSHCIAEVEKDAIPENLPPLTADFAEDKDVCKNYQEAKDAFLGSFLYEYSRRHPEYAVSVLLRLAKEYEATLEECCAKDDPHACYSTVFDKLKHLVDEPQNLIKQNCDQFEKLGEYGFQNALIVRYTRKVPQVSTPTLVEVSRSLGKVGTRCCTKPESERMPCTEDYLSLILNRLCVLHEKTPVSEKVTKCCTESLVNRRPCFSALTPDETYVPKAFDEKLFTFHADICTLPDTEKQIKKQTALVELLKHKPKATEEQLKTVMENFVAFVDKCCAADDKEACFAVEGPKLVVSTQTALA

[1] = probe aXIP binding to arrayed compounds – biochemical, NeuroSMM set, 635/667 nm fluorescence, primary screen (AID 1119); settings: small-molecule microarray, higher = more signal, called active from +8 up or from −8 down;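 note: probe is the protein aXip251-270 applied at 1 µg/mL to compound-printed slides; binding of probe to printed compounds measured as 667 nm fluorescence plus signal to noise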
[2] = probe aNOTCH3 binding on compound microarray – biochemical, small-molecule microarray, 635/667 nm fluorescence, primary screen (AID 1120); settings: higher = more signal;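 note: probe is a biotin-tagged antibody raised against NOTCH3 rather than NOTCH3 protein; score merges spot fluorescence near 667 nm with spot signal to noise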
[3] = probe aNOTCH2 binding on compound microarray – biochemical, small-molecule microarray, 635/667 nm fluorescence, primary screen (AID 1121); settings: higher = more signal;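 note: score merges feature fluorescence read at 667 nm with its signal to noise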
[4] = target: Carbonic anhydrase 2 (Homo sapiens) (UniProt P00918); test: compounds binding carbonic anhydrase 2 – biochemical, small-molecule microarray, Alexa647-labelled CAII, profiling panel (AID 1122); settings: CAII-A647 binding fluorescence, higher = more signal
[5] = COS7 lysate on small-molecule microarray, probe aHis, 635 nm (AID 1123); settings: COS7 cell lysate, fluorescence, higher = more signal;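 note: z-score combines 667nm fluorescence intensity with signal-to-noise per printed compound spot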
[6] = probe aLAP1 signal on lysate-treated microarray – cell lysate, small-molecule microarray, COS7 lysate, primary screen (AID 1124); settings: probe aLAP1, fluorescence, higher = more signal;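 note: lysate comes from COS7 cells expressing LAP1 and is applied at 0.3 µg/mL; score merges spot fluorescence near 667 nm with signal-to-noise over triplicate slides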
Sam68 (KHDRBS1) = test: compounds binding KHDRBS1 protein – biochemical, small-molecule microarray, 635 nm fluorescence, primary screen (AID 1125); settings: higher = more signal;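 note: score merges 667 nm channel intensity with signal to noise over triplicate slides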
[7] = system: Chordin-like protein 2 (CHRDL2); test: compounds binding chordin-like 2 – biochemical, small-molecule microarray, 635 nm fluorescence, primary screen (AID 1126); settings: fluorescence 635 nm, higher = more signal;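 note: printed compound slides probed with Chrdl2 protein at 4 µg/mL for 1 h at 4 C; score merges 667 nm emission intensity with signal to noise over three replicate slides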
[8] = target: Concanavalin-A (Canavalia ensiformis) (UniProt P02866); test: compounds binding concanavalin A lectin – biochemical, small-molecule microarray, Alexa647 label, 635 nm, artefact control for SMM control protein annotation, primary screen (AID 1127); settings: ConA-A647 binding fluorescence, higher = more signal;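 note: z combines 667 nm emission intensity with signal-to-noise across three replicate slides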
Chain of Concanavalin-A (Canavalia ensiformis) (P02866 whole entry, looked up): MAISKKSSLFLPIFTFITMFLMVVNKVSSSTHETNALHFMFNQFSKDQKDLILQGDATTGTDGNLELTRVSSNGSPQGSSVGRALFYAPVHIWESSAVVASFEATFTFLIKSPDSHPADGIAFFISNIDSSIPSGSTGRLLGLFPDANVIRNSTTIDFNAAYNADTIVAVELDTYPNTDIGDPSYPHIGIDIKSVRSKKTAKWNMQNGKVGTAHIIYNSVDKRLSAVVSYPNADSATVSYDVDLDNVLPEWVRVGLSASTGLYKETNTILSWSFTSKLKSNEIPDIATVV

[9] = compounds binding Alexa647 anti-His antibody – biochemical, small-molecule microarray, 635 nm fluorescence, artefact control for SMM control protein annotation, primary screen (AID 1128); settings: higher = more signal;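 note: score merges feature fluorescence with signal-to-noise for each printed compound spot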
[10] = system: Human papillomavirus type 1a E7 protein (residues 1-88); test: HPV1a E7 small-molecule binders, primary screen, biochemical, small-molecule microarray, residues 1-88, 635 nm (AID 1129); settings: small-molecule microarray binding, fluorescence 635 nm; higher = more signal
[11] = target: Focal adhesion kinase 1 (Homo sapiens) (UniProt Q05397); test: PTK2 protein binding on printed compound slides – biochemical, small-molecule microarray, 635/667 nm fluorescence, BSA, DTT, primary screen (AID 1130); settings: 635 nm fluorescence, higher = more signal;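 note: composite of spot emission at 667 nm and signal to noise over triplicate slides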
Chain of Focal adhesion kinase 1 (Homo sapiens) (Q05397 whole entry, looked up): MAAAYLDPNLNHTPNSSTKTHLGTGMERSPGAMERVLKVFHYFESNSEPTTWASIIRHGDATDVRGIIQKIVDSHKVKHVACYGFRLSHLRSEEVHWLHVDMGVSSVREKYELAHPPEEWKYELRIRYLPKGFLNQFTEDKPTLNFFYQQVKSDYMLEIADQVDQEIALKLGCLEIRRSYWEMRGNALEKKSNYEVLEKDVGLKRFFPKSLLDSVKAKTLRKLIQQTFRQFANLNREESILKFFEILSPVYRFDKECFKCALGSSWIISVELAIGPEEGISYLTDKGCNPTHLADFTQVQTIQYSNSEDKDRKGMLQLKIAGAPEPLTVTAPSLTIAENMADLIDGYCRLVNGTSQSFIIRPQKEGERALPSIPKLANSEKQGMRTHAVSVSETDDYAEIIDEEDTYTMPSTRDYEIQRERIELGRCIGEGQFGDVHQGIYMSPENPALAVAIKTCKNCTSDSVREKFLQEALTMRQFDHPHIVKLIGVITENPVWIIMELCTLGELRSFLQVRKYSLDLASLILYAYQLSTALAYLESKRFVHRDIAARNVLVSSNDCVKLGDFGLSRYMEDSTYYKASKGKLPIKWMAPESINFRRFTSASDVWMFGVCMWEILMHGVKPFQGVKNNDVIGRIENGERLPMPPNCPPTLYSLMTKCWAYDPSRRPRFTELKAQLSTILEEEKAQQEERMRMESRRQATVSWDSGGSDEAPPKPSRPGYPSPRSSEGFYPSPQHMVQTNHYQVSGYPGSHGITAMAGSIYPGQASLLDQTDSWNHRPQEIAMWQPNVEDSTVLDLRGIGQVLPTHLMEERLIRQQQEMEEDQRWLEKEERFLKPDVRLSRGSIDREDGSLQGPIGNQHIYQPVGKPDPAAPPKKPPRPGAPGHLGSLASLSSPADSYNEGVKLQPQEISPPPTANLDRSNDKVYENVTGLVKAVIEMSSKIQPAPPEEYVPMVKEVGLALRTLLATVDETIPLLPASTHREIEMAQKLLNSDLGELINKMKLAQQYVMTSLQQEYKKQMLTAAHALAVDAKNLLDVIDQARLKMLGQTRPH

[12] = system: Fibrinogen (Alexa647-labelled); test: Alexa647-fibrinogen binding to printed small molecules – biochemical, small-molecule microarray, 635/667 nm fluorescence, artefact control for SMM control-protein annotation, profiling panel (AID 1131); settings: fibrinogen-A647 binding fluorescence, higher = more signal;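 note: z-score merges 667 nm fluorescence with per-spot signal-to-noise over triplicate slides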
[13] = target: Follistatin (Homo sapiens) (UniProt P19883); test: FST protein binding to printed compounds – biochemical, small-molecule microarray, 635/667 nm fluorescence, primary screen (AID 1132); settings: 635 nm fluorescence, higher = more signal
Chain of Follistatin (Homo sapiens) (P19883 whole entry, looked up): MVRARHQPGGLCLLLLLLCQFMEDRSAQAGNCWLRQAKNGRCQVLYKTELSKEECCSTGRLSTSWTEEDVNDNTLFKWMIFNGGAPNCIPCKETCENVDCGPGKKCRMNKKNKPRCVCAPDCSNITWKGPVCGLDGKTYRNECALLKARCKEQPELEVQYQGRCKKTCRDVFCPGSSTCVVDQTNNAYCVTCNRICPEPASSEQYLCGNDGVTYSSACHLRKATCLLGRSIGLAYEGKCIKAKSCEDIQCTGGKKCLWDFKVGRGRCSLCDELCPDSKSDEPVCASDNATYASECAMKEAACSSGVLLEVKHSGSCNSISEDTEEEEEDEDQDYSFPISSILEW

[14] = target: Fibroblast growth factor 2 (Homo sapiens) (UniProt P09038); test: basic fibroblast growth factor binding to printed compounds – biochemical, small-molecule microarray, 635/667 nm fluorescence, primary screen (AID 1133); settings: FGF2, fluorescence 635/667, higher = more signal
Chain of Fibroblast growth factor 2 (Homo sapiens) (P09038 whole entry, looked up): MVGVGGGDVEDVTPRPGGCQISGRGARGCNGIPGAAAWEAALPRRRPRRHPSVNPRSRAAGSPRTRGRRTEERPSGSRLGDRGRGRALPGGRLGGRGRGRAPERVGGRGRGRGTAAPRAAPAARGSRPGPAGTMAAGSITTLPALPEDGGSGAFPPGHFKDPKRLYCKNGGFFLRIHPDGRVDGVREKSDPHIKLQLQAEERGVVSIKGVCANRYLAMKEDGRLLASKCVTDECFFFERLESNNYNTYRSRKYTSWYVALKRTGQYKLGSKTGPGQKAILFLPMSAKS

[15] = JC-1 mitochondrial potential readout, lung cancer cells – cell-based, A549, JC-1 fluorescence, basal, 24 h, 100 nL, profiling panel (AID 1138); settings: higher = more signal;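 note: A549 lung adenocarcinoma cells under basal conditions with no added stimulus; test concentration not given here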
Lefty1 = Lefty1 protein binding to printed compounds – biochemical, small-molecule microarray, 635/667 nm fluorescence, primary screen (AID 1139); settings: fluorescence 635/667, higher = more signal
[16] = system: wheat germ agglutinin (Triticum aestivum), Alexa647-labelled; test: Alexa647-WGA lectin binding to printed small molecules – biochemical, small-molecule microarray, 635/667 nm fluorescence, artefact control for SMM control-protein annotation, profiling panel (AID 1140); settings: WGA-A647 binding, 635 nm fluorescence, higher = more signal;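 note: score merges 667 nm feature emission with signal to noise over triplicate slides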
[17] = target: Luciferin 4-monooxygenase (Photinus pyralis) (UniProt P08659); test: inhibition of purified Photinus pyralis luciferase – biochemical, luminescence, purified enzyme, 2006 set, primary screen (AID 1141); settings: purified firefly luciferase, SteadyGlo luminescence, 30 min; higher = more signal, called active from +8 up or from −8 down;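 note: cell-free assay with purified firefly luciferase at 100 ng per well in PBS; test concentration not given here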
Chain of Luciferin 4-monooxygenase (Photinus pyralis) (P08659 whole entry, looked up): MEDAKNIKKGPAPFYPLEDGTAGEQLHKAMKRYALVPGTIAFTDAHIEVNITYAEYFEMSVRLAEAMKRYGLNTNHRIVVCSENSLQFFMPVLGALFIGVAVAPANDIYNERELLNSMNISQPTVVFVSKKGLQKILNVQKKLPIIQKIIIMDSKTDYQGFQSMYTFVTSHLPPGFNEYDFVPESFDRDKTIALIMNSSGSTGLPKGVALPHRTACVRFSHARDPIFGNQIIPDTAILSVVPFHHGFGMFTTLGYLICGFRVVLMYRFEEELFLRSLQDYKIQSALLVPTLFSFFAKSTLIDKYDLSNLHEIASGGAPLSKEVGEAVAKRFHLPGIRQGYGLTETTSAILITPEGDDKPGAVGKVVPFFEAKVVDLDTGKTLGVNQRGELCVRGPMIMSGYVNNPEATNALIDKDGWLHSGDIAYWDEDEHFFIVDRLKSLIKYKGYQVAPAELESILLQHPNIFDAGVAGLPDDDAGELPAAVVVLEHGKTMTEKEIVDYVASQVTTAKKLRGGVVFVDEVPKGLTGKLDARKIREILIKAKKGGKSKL

| SMILES | composite z-score (Albumin (Bos taurus)) | composite Z-score [1] | composite z-score [2] | composite z-score [3] | composite z-score [4] | composite z-score [5] | composite z-score [6] | composite z-score (Sam68 (KHDRBS1)) | composite z-score [7] | composite z-score [8] | composite z-score [9] | composite z-score [10] | composite z-score [11] | composite z-score [12] | composite z-score [13] | composite z-score [14] | z-score [15] | composite z-score (Lefty1) | composite z-score [16] | z-score [17] |
| --- | --- | --- | --- | --- | --- | --- | --- | --- | --- | --- | --- | --- | --- | --- | --- | --- | --- | --- | --- | --- |
| O=C1c2ccccc2[C@](Cc2ccccc2I)(C(=O)NCC(F)(F)F)[C@H](c2ccc(CO)cc2)N1Cc1ccccc1Cl | 0.83 | -0.228 (inactive) | 0.0445 | -0.0811 | 0.596 | 2.04 | 1.42 | 1.29 | -0.466 | 1.09 | -0.176 | 1.19 | 1.22 | 0.722 | 1.1 | 0.138 | 0.423 | 0.883 | 0.549 | 0.406 (inactive) |
| C=C[C@@H](COC(=O)OC(C)(C)C)N(Cc1ccc(OC)cc1)S(=O)(=O)c1ccc(Br)cc1 | -0.0125 | 0.342 (inactive) | 0.185 | -0.154 | -0.0303 | 0.456 | -0.024 | 0.828 | 0.708 | 0.802 | 1.03 | 1.11 | 0.43 | 0.731 | 0.844 | 0.683 | 3.28 | 0.9 | 0.285 | -0.694 (inactive) |
| C=CCOC(=O)[C@H]1[C@@H]2C(=O)O[C@@H](c3ccccc3)[C@@H](c3ccccc3)N2[C@@H](c2ccc(OCCOC(=O)[C@@H]3C[C@@H]4C(=O)N[C@@H](CC(C)C)C(=O)N4[C@@H]3c3ccc(O)cc3)cc2)[C@]12C(=O)Nc1ccccc12 | 0.481 | 0.183 (inactive) | 0.058 | -0.0631 | 0.592 | 2.62 | 0.545 | 1.29 | 1.25 | 1.15 | 2.05 | 1.21 | 0.289 | 0.78 | 1.39 | 1.83 | -1.56 | 1.54 | 0.232 | -0.0838 (inactive) |
| CCCC[C@@H]1C[C@H]1[C@@H](NC(=O)c1ccco1)c1ccc(-c2ccccc2)cc1 | 0.0697 | 0.572 (inactive) | 0.0155 | 0.0474 | 0.344 | -0.66 | -0.305 | 0.325 | -0.33 | 0.163 | 0.633 | 0.665 | 0.218 | -0.275 | 0.038 | -0.199 | -1.12 | -0.0072 | 0.124 | 1.01 (inactive) |
| C=C(CCCC)/C(=C/C[C@@H](OC(C)=O)c1ccc(OCCO)cc1)c1cnc2ccccc2c1 | 0.631 | -0.302 (inactive) | 0.0964 | -0.0942 | 0.718 | 0.696 | 0.35 | 1.28 | 0.963 | 0.555 | 1.42 | 0.974 | 0.153 | 0.539 | 1.12 | 0.502 | 1.49 | 0.856 | 0.773 | -1.81 (inactive) |
| CC(C)=CCCC(C)=CC(O)C1C=CC2C(=O)N(C)C(=O)C2N1Nc1ccccc1 (stereo not given) | 0.919 | -0.305 (inactive) | 0.286 | -0.011 | 0.435 | 2.66 | 0.309 | 1.3 | 1.28 | 1.18 | 1.17 | 1.21 | 0.832 | 1.03 | 1.38 | 0.709 | 0.797 | 1.08 | 1.22 | 0.15 (inactive) |
| C=C(COC)/C(=C/C[C@H](OC(C)=O)c1ccc(CO)o1)c1cc(C(=O)OC)ccc1OC | 0.424 | 0.482 (inactive) | -0.103 | -0.155 | 0.654 | 0.107 | 0.022 | 0.322 | 0.0151 | -0.714 | 0.795 | 0.516 | 0.0348 | 0.255 | 0.435 | -0.1 | -0.91 | 0.57 | -0.199 | -0.769 (inactive) |
| CC(CO)N1C(=O)[C@@H]2C3C(=O)OCCC/C=C\[C@H]3OC23C=CCN(C(C)(C)C)C(=O)[C@@H]13 (stereo not given in full) | -0.757 | -0.483 (inactive) | -0.103 | -0.167 | 0.872 | 0.295 | 0.198 | -0.0677 | -0.184 | 0.0099 | -0.286 | -0.615 | -0.05 | -0.47 | 0.122 | -0.0209 | -0.0344 | 0.476 | -0.452 | -0.562 (inactive) |
| O=C(N1CCCCC1)[C@]1(Cc2ccccc2)N=C(c2ccc(OCCCO)cc2)O[C@@H]1c1ccccc1 | 0.441 | -0.425 (inactive) | 0.096 | -0.0561 | 0.225 | 1.24 | 0.968 | 1.18 | -0.862 | 1.06 | 2.63 | 1.19 | 0.534 | 0.632 | 0.301 | 0.042 | -1.62 | -0.506 | 0.99 | -0.265 (inactive) |
| O=C(c1ccccc1)N1Cc2ccccc2C[C@@]2(COC(c3ccc(OCCCO)cc3)=N2)C1=O | 0.833 | -0.305 (inactive) | -0.0647 | -0.0304 | 0.288 | 2.66 | 0.549 | 1.29 | 0.271 | 1.11 | 2.32 | 1.23 | 0.242 | 0.905 | 1.34 | 1.45 | 0.604 | 0.663 | 0.71 | -1.31 (inactive) |
| Cc1ccc(S[C@]2(C(=O)O)CC(=O)N(C(C)C)[C@@H]2c2ccc(CO)cc2I)cc1 | 0.162 | 0.556 (inactive) | 0.208 | 0.164 | 0.566 | 1.99 | 0.73 | 0.784 | -0.17 | 1.03 | 3.36 | 0.476 | 0.929 | 0.432 | 1.12 | 0.253 | 1.33 | -0.176 | 0.939 | -2.26 (inactive) |
